# Hit rate of the full screen: of about 5,500 compounds, about 2,000 (36%) were called active. Inconclusive results (about 18%) are left out. This is one part of the list. A number with no mark means an inactive call. No stated cut-off is given here; in the data, active means normalized growth mostly below about 0.91 (no sharp cut-off); inconclusive means no clear call, values can overlap the other calls; inactive means mostly above about 0.92.
# Experiment: chemical genetic growth profiling, strain panel (AID 1159580);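 further: tested at 20 µM; growth read once vehicle control cultures reached saturation at 30 °C; 1 = growth at the plate median or of vehicle wells; lower values mean less growth of the strain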
# Conditions: growth OD
structure (smiles),measurement,setting,value
Cc1cc2c3c(c1)c(O)cc(=O)n3CCC2,normalized growth,"S. cerevisiae deletion strains, locus YAL013W, strain DEP1, hits give low values",0.967
same,normalized growth,"S. cerevisiae deletion strains, locus YBR229C, strain ROT2, hits give low values",0.989
same,normalized growth,"S. cerevisiae deletion strains, locus YDL101C, strain DUN1, hits give low values",0.981
same,normalized growth,"S. cerevisiae deletion strains, locus YDL134C, strain PPH21, hits give low values",0.968
same,normalized growth,"S. cerevisiae deletion strains, locus YDR150W, strain NUM1, hits give low values",1
same,normalized growth,"S. cerevisiae deletion strains, locus YEL061C, strain CIN8, hits give low values",1.01
same,normalized growth,"S. cerevisiae deletion strains, locus YGR078C, strain PAC10, hits give low values",0.991
same,normalized growth,"S. cerevisiae deletion strains, locus YGR229C, strain SMI1, hits give low values",0.974
same,normalized growth,"S. cerevisiae deletion strains, locus YHR030C, strain SLT2, hits give low values",0.518 (active)
same,normalized growth,"S. cerevisiae deletion strains, locus YHR087W, strain rtc3, hits give low values",0.991
same,normalized growth,"S. cerevisiae deletion strains, locus YJL187C, strain SWE1, hits give low values",0.984
same,normalized growth,"S. cerevisiae deletion strains, locus YJR043C, strain POL32, hits give low values",0.984
same,normalized growth,"S. cerevisiae deletion strains, locus YJR075W, strain HOC1, hits give low values",1
same,normalized growth,"S. cerevisiae deletion strains, locus YKL190W, strain CNB1, hits give low values",0.988
same,normalized growth,"S. cerevisiae deletion strains, locus YLR039C, strain RIC1, hits give low values",0.544 (active)
same,normalized growth,"S. cerevisiae deletion strains, locus YLR058C, strain SHM2 (second series), hits give low values",0.995
same,normalized growth,"S. cerevisiae deletion strains, locus YLR085C, strain ARP6, hits give low values",0.968
same,normalized growth,"S. cerevisiae deletion strains, locus YLR262C, strain YPT6, hits give low values",0.549 (active)
same,normalized growth,"S. cerevisiae deletion strains, locus YML094W, strain GIM5, hits give low values",1.02
same,normalized growth,"S. cerevisiae deletion strains, locus YMR219W, strain ESC1, hits give low values",0.969
same,normalized growth,"S. cerevisiae deletion strains, locus YMR263W, strain SAP30, hits give low values",0.968
same,normalized growth,"S. cerevisiae deletion strains, locus YNL128W, strain TEP1, hits give low values",0.989
same,normalized growth,"S. cerevisiae deletion strains, locus YNL153C, strain GIM3, hits give low values",0.971
same,normalized growth,"S. cerevisiae deletion strains, locus YNL298W, strain CLA4 (second series), hits give low values",1.01
same,normalized growth,"S. cerevisiae deletion strains, locus YNL322C, strain KRE1, hits give low values",0.993
same,normalized growth,"S. cerevisiae deletion strains, locus YNR030W, strain Alg12, hits give low values",0.989
same,normalized growth,"S. cerevisiae deletion strains, locus YOL006C, strain TOP1, hits give low values",1.03
same,normalized growth,"S. cerevisiae deletion strains, locus YPL055C, strain LGE1, hits give low values",0.88
same,normalized growth,"S. cerevisiae deletion strains, locus YPL241C, strain CIN2, hits give low values",0.96
same,normalized growth,"S. cerevisiae deletion strains, locus YPR135W, strain CTF4, hits give low values",0.918
same,normalized growth,"S. cerevisiae strains, strain wild type, hits give low values",0.967

# From PubChem BioAssay AID1159580 (chemical genetic matrix, 2015)
